# PubChem BioAssay AID2314 (National Center for Advancing Translational Sciences (NCATS), 2010)
# Out of some 300,000 compounds screened, about 37,000 (12%) were called active. The sample holds actives, similar compounds and a random draw of the others, so the mix is not that of the screen. Cut-off read from the data, not from the text of the source: active = max response mostly above about 13% (no sharp cut-off); inactive = mostly below about 14%.
# Experiment: Cycloheximide Counterscreen for Small Molecule Inhibitors of Shiga Toxin; note: read at 38.3 µM for the half of the compounds with a filed dose; 0% is about no effect
# Conditions: cell reporter, cycloheximide protein synthesis inhibition counterscreen; active compounds read high
row,Structure (SMILES),max response
1,O=C(NCCc1ccc(Cl)cc1Cl)c1cc([N+](=O)[O-])c[nH]c1=O,-5.02% (inactive)
2,O=C(OCc1ccc([N+](=O)[O-])cc1)C1CC(=O)N(Cc2ccccc2Cl)C1 (stereo not drawn),5.26% (inactive)
3,COc1ccc(Cc2nc3ccc(C(=O)NCC4CCOCC4)cc3o2)cc1OC,23.6% (active)
4,CCCn1nc(C(=O)N2CCCc3ccccc32)c2ccccc2c1=O,-1.1% (inactive)
5,COc1ccc(OCCCON2C(=O)c3ccccc3C2=O)cc1,-3.07% (inactive)
6,O=C(Cn1cnc2ccccc2c1=O)Nc1cccc(S(=O)(=O)N2CCCCC2)c1,7.05% (inactive)
7,O=C(NCCNc1ccc([N+](=O)[O-])cc1)c1cccc2c(Br)cccc12,-5.64% (inactive)
8,COc1ccc(-c2c(C)cc3oc(=O)cc(-c4ccccc4)c3c2C)cc1C=O,19.9% (inactive)
9,O=C(Nc1cccc([N+](=O)[O-])c1)c1ccc2c(c1)OCO2,36.2% (active)
10,CCOC(=O)N1CCN(C(=O)CSc2ccc(Cl)cc2)CC1,20.3% (active)
11,C=CCNC(=S)NNc1ncnc2sc3c(c12)CC(C)(C)OC3,-1.51% (inactive)
12,O=C(CN(C(=O)c1csnn1)c1ccc(Br)cc1)NC1CCCC1,-2.24% (inactive)
13,CC[C@@H](C)[C@H](NC(=O)CCc1c(C)c2cc3c4c(oc3c(C)c2oc1=O)CCCC4)C(=O)O,9.7% (inactive)
14,O=C(c1ccc(Cl)cc1)N1N=C(c2ccccn2)CC1(O)C(F)(F)F (stereo not drawn),-0.573% (inactive)
15,CCC1C(=O)c2ccccc2N(C)C1=O (stereo not drawn),-0.886% (inactive)
16,Cc1ccccc1CCNC(=O)C1CCC(=O)N(Cc2ccc(Cl)cc2)C1 (stereo not drawn),6.9% (inactive)
17,Cn1c(CC(=O)Nc2ccc(F)cc2)nnc1SCC(=O)NC1CCCCC1,-1.89% (inactive)
18,COc1ccccc1CC(=O)Nc1ccc(S(=O)(=O)N2CCCC2)cc1,-4.23% (inactive)
19,COc1ccc(C=C(C#N)C#N)c(CSc2ccccn2)c1,-3.44% (inactive)
20,O=C(NCCc1ccco1)c1nn(Cc2ccccc2)c(=O)c2ccccc12,11.7% (active)
21,CN(CCC1CCOCC1)C(=O)CC1C(=O)NCCN1Cc1cccc(F)c1 (stereo not drawn),-2.83% (inactive)

row,Structure (SMILES),max response
1,Cc1nn(C(C)(C)C)c(OC(=O)CC(C)C)c1S(=O)(=O)c1ccccc1,9.13% (inactive)
2,Cc1ccc(-c2nnc(SCC(=O)N/N=C/c3cccs3)n2-c2ccc(C)cc2)cc1,-2.1% (inactive)
3,CCN(CC)C(=O)CSc1nc2ccccc2o1,21.2% (active)
4,CCn1c(=N)c(C(=O)NCCCOC)cc2c(=O)n3cccc(C)c3nc21,-3.15% (inactive)
5,COc1ccc(NC(=O)ON=C2c3ccccc3-c3ccccc32)cc1,36.1% (active)
6,CN(C(=O)c1ccccc1)c1nccnc1C#N,-1.74% (inactive)
7,O=C(Nc1nnc(-c2ccccc2)o1)c1cc(-c2cccs2)nc2ccccc12,-2.91% (inactive)
8,CCSc1nnc(NC(=O)c2ccc(C)cc2)s1,32.4% (active)
9,O=C(CN1CCN(c2ccc(Cl)cc2)CC1)c1ccccc1,5.7% (inactive)
10,COc1cc(OC)cc(C(=O)Nc2nnc(SCC(=O)NCC3CCCO3)s2)c1 (stereo not drawn),5.61% (inactive)
11,CC(NC(=S)Nc1ccccc1)C1COc2ccccc2O1 (stereo not drawn),-3.29% (inactive)
12,Cc1cc(NC(=O)CN2CCC(O)(c3cccc(F)c3)CC2)no1,4.43% (inactive)
13,CC(C)(C)c1ccc(C(=O)NNC(=O)Cc2ccccc2)cc1,37.7% (active)
14,Cc1ccc(-n2c(C)cc(C(=O)CN3C(=O)C(=O)N(C4CCCC4)C3=O)c2C)cc1,-1.52% (inactive)
15,Cc1ccc2ccc3c(c2n1)NS(=O)(=O)c1ccccc1-3,9.31% (inactive)
16,COc1cccc(N(CC(=O)NCc2ccccc2)C(=O)CCC(=O)Nc2nccs2)c1,-5.29% (inactive)
17,COc1ccc(NC(=O)c2c(C)oc3c2CCCC3)cc1,23.1% (active)
18,CN(C)Cc1c(O)ccc2c(=O)c(-c3ccccc3Cl)coc12,1.67% (inactive)
19,CCN=C1S/C(=C\c2cc(Br)ccc2OCC(=O)OCC)C(=O)N1CC,2.07% (inactive)
20,O=C(CCNC(=O)C1CCN(S(=O)(=O)c2ccccc2)CC1)NC1CC1,11.4% (inactive)
21,Cn1cccc1C(=O)NC(=O)COC(=O)Cc1coc2ccc3ccccc3c12,4.33% (inactive)

row,Structure (SMILES),max response
1,O=C(Nc1nc2ccc([N+](=O)[O-])cc2s1)c1ccncc1,23.5% (active)
2,NC(=O)C(Cc1ccccc1)NC(=O)C12CC3CC(CC(C3)C1)C2 (stereo not drawn),0.275% (inactive)
3,COCCOC1CCN(C(=O)c2ccc(OC)c(OC3CCN(C(C)C)CC3)c2)CC1,-2.04% (inactive)
4,S=C(NCCc1ccccc1)N1CCCCC1,60.3% (active)
5,N#Cc1c(-c2ccccc2)nc(SCc2cccc(C(F)(F)F)c2)[nH]c1=O,4.14% (inactive)
6,O=C(NCC1CCC(C(=O)O)CC1)OCc1ccccc1 (stereo not drawn),-2.25% (inactive)
7,COc1cc(C(=O)NCc2ccc3c(c2)cc(C)n3C)cc(OC)c1OC,-6.41% (inactive)
8,CCOC(=O)c1sc(NC(=O)CSc2nc3c(c(=O)n2-c2ccccc2)SCC3)c(C(=O)OCC)c1C,-2.16% (inactive)
9,CS(=O)(=O)c1ccc(-c2nnn(CC(=O)Nc3ccc4c(c3)OCCO4)n2)cc1,15.4% (active)
10,O=C(N/N=C/c1cccc(Br)c1)c1ccc(N2CCCC2=O)cc1,-5.81% (inactive)
11,Cc1ccnc(NC(=O)CCC(=O)N(CC(=O)NCc2ccccc2)Cc2ccco2)c1,-2.62% (inactive)
12,CCOc1ccc(-c2noc(CCC(=O)NC3CCCC3)n2)cc1OC,-5.32% (inactive)
13,C/C(=N\NC(=S)NCc1ccccc1)C1CCCCC1,-2.61% (inactive)
14,Cc1ccc(S(=O)(=O)N(C)CC(=O)NC2CCCC2)cc1,-2.07% (inactive)
15,O=C(c1cc(COc2ccc(F)cc2F)on1)N1CCOCC1,47% (active)
16,CC(=O)Nc1ccc(NC(=O)CSc2ncnc3c2cnn3Cc2ccccc2)cc1,6% (inactive)
17,CN(C)S(=O)(=O)c1cccc(NC(=O)Cc2ccsc2)c1,-3.01% (inactive)
18,CCNC(=S)N(CCN(CC)CC)Cc1cc2cc3c(cc2[nH]c1=O)OCCO3,-0.726% (inactive)
19,CCc1cc(C(c2ccccc2OC)N2CCOCC2)c(NC(=O)c2ccccc2)s1 (stereo not drawn),12.9% (inactive)
20,CC(=O)NC1CCN(CC(=O)Nc2nccs2)CC1,4.21% (inactive)
21,O=S(=O)(NCCc1ccncc1)c1ccccc1,-2.7% (inactive)
